Test results published in PubChem BioAssay (NCATS).
Records with an inconclusive call do not appear. The source made the active and inactive calls. The call rests on the fitted dose curve; in most records, active means well fitted cell-killing curve with a large enough effect; inconclusive means small, poorly fitted or top-dose-only effect, or effect the other way; inactive means no such curve, though single readings can be large or run the other way.

assay: Quantitative High-Throughput drug screen in 47 multiple myeloma cell lines against the NCATS MIPE library collection: VP6_DJ cell viability assay (AID 1919867); settings: ATP luminescence, 48 h; series mostly up to 45.8 µM; further: nearly all actives have a fitted effect of over 40% in size
Procedure, shortened: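 qHTS format: cells plated (500/well), pin-dosed with MIPE 4.0 compounds, kept 48 h at 37 °C. Readout was CellTiter-Glo luminescence, median RLU.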
Potency means the concentration at half of the fitted maximal effect.

For CN1[C@H]2CC[C@H]1CC(OC(=O)c1c[nH]c3ccccc13)C2 (stereo not given in full), which Potency is on record?
Its Potency is 8.33 µM (active).

With N#CC1(c2cccc(C(=O)Nc3cc(Oc4ccc5nc(NC(=O)C6CC6)sc5n4)ccc3F)c2Cl)CC1 as the molecule, how does the Potency read?
Its Potency is 5.9 µM (active).

With O=c1cc(-c2ccc(O)c(O)c2)oc2cc(O)cc(O)c12 as the molecule, how does the Potency read?
Its Potency is 11.8 µM (active).

Which Potency does the source give for CCCCC(C=O)NC(=O)C(CC(C)C)NC(=O)OCc1ccccc1 (stereo not given) here?
Its Potency is “inactive”.

Which Potency does the source give for Cc1cc(CS(=O)(=O)c2ccccc2)cc(OCc2ccc(CN3CCC[C@H]3CO)cc2)c1 here?
The Potency was 0.296 µM (active).

For COc1nc(C)cnc1NS(=O)(=O)c1cccnc1-c1ccc(-c2nnco2)cc1, which Potency is on record?
Its Potency is “inactive”.

Which Potency does the source give for N[C@@H](CC(=O)N1CCn2c(nnc2C(F)(F)F)C1)Cc1cc(F)c(F)cc1F here?
Its Potency is “inactive”.

For CCC(=O)NCC[C@@H]1CCc2ccc3c(c21)CCO3, which Potency is on record?
The Potency was “inactive”.

Which Potency does the source give for OC[C@H]1O[C@@H](Oc2ccc(O)cc2)[C@H](O)[C@@H](O)[C@H]1O here?
The Potency was 7.43 µM (active).

With COc1ccc2c(c1)CC[C@H]1[C@@H]2CC[C@]2(C)[C@@H](NCCCCCCN3C(=O)C=CC3=O)CC[C@H]12 as the molecule, how does the Potency read?
The Potency was “inactive”.

With COc1nccc(-c2c(-c3ccc(F)cc3)ncn2C2CCNCC2)n1 as the molecule, how does the Potency read?
The Potency was 1.18 µM (active).

Which Potency does the source give for NC(=O)c1ccc(N(C(N)=O)c2c(F)cccc2F)nc1-c1ccc(F)cc1F here?
The Potency was 16.6 µM (active).

For Cc1c(-c2cccc3c(CCCOc4cccc5ccccc45)c(C(=O)O)n(Cc4cccnc4)c23)c(COc2ccc(N3CCN([S+](=O)([O-])N(C)C)CC3)cc2)nn1C, which Potency is on record?
Its Potency is 8.33 µM (active).

Which Potency does the source give for CCCCCCCCCCCCCCCC(=O)O[C@H]1[C@@H](O)[C@@H](O)[C@@H]([C@H](NC(=O)[C@@H]2C[C@@H](CCC)CN2C)[C@H](C)Cl)O[C@@H]1SC here?
The Potency was “inactive”.

With CC=C(C(=CC)c1ccc(O)cc1)c1ccc(O)cc1 as the molecule, how does the Potency read?
Its Potency is 18.7 µM (active).
